Inconclusive results are not listed. Activity calls are given as the source filed them. Unless noted, calls come from the whole dose curve; as a rule, active = well fitted curve in the direction sought with a large enough effect; inconclusive = small, poorly fitted or top-dose-only effect, or another doubt; inactive = no such curve, though single readings can be large; an effect the other way counts as inactive or inconclusive.
How the values were obtained:
[1] = Cell Viability - BJ (AID 421; calls by dose curve;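 note: potency is the fitted concentration of half-maximal effect; cells exposed to compound for 40 hours at 37 °C before readout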); details: BJ fibroblast viability, qHTS
How it was run: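 Normal human BJ foreskin fibroblasts, 1500/well in complete medium, treated 40 hr at 37 °C. Cellular ATP by CellTiter-Glo luminescence; normalized to DMSO and 100 uM tamoxifen, AC50 from Hill fit.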

[2] = Cell Viability - Jurkat (AID 426;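 active = dose-dependent loss of cell ATP signal giving a full or clear fitted curve, ranked by lower potency value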; note: potency is the fitted concentration of half-maximal effect); details: qHTS
How it was run: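 Cytotoxicity taken as drop in cellular ATP (CellTiter-Glo luminescence, 20 min room temperature) after 40 hr, 37C treatment of 5000 Jurkat Clone E6-1 cells per well; concentration-response fitted with Hill equation for AC50.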

[3] = Cell Viability - Hek293 (AID 427;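 active = compounds whose dose-response curve shows a full or clear partial loss of cell viability, called from curve shape rather than a numeric limit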;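 note: potency is the fitted concentration of half-maximal effect; cells exposed to compound for 40 hours at 37 °C before reading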); details: qHTS
How it was run: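 HEK293 cells in complete medium were exposed to compound for 40 hr at 37 °C, then cellular ATP was read by CellTiter-Glo luminescence. Data were normalized to DMSO (basal) and 100 uM tamoxifen (100% inhibition), and AC50 came from Hill fits.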

[4] = Cell Viability - HepG2 (AID 433; calls by dose curve;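 note: potency is the fitted concentration of half-maximal effect; potency for ATP loss meaning cytotoxicity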); details: qHTS
How it was run: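 Cytotoxicity is scored as loss of intracellular ATP in HepG2 cells exposed to compounds for 40 h. Concentration-response curves, normalized to DMSO and 100 uM tamoxifen, give AC50 values.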

[5] = Cell Viability - MRC5 (AID 434; calls by dose curve;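 note: potency is the fitted concentration of half-maximal effect; potency reflects cytotoxicity seen as loss of intracellular ATP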); details: MRC5 lung fibroblast viability, qHTS
How it was run: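 AC50 values come from Hill-equation fits of intracellular ATP loss, measured by CellTiter-Glo luminescence. Normal lung fibroblasts (MRC5) had 40 hr compound treatment at 37 C, normalized between DMSO and 100 uM tamoxifen.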

[6] = Cell Viability - SK-N-SH (AID 435; calls by dose curve; note: potency is the fitted concentration of half-maximal effect); details: SK-N-SH neuroblastoma cell viability qHTS
How it was run: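 Cells seeded at 1500 per well and incubated 5 hr at 37 °C. Compound added, then 40 hr at 37 °C. CellTiter-Glo added, 20 min at room temperature, luminescence read.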

[7] = molecular target: Mitogen-activated protein kinase 10 (Mus musculus) (UniProt Q61831); test: JNK3 AlphaScreen Assay (AID 530; active = well fitted curve in either direction with a large enough effect, not every such curve was filed as active;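 note: kinase came from lysate of stimulated human HepG2 cells; signal reports phosphorylation of biotinylated GST-cJun 1-79 at Ser73 with 10 µM ATP; % is set by controls: 0 for no effect and ±100 for the full control effect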); details: JNK3 lysate, c-Jun phosphorylation; series mostly up to 57.1 µM
How it was run: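 qHTS titrations with 15 min compound pre-incubation before adding ATP (10 uM final). Read-out: AlphaScreen of Ser73-phosphorylated biotin-GST-cJun using HepG2 lysate JNK3 activated by IL-1β and TNFα.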

[8] = Cell Viability - N2a (AID 540); details: N2a mouse neuroblastoma cell viability; activity change, negative = cytotoxicity: at 92.2 µM (top of the series);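 note: plate controls were DMSO alone for no effect and tamoxifen control for full effect; nearly all actives have a fitted effect of over 45% in size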
How it was run: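 CellTiter-Glo ATP luminescence, read 20 min after reagent at room temperature, reported viability following 40 h compound treatment at 37 °C. N2a mouse neuroblastoma cells seeded 1500/well; Hill equation gave AC50.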

[9] = Cell Viability - NIH 3T3 (AID 541); details: NIH 3T3 cell viability, qHTS; activity change, negative = cytotoxicity: at 92.2 µM (top of the series);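 note: plate controls were DMSO alone for no effect and tamoxifen positive control for full effect; nearly all actives have a fitted effect of over 25% in size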
How it was run: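 Intracellular ATP (CellTiter-Glo luminescence, 20 min at room temperature) measured after 40 hr compound exposure at 37 °C of 1000 NIH 3T3 mouse fibroblasts/well in complete medium; AC50 derived by Hill-equation modelling of qHTS concentration-response curves.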

[10] = Cell Viability - HUV-EC-C (AID 542); details: HUV-EC-C endothelial cell viability, qHTS; series mostly up to 92.2 µM; note: % is set by controls: 0 for no effect and ±100 for the full control effect; nearly all actives have a fitted effect of over 35% in size
How it was run: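 CellTiter-Glo luminescence measured ATP loss in HUV-EC-C cells (1000/well) after 40 hr compound exposure at 37 °C, in complete culture medium. Concentration-response data were Hill-fitted to give AC50.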

[11] = Cell Viability - H-4-II-E (AID 543); details: H-4-II-E rat hepatoma viability; series mostly up to 92.2 µM; note: % is set by controls: 0 for no effect and ±100 for the full control effect; nearly all actives have a fitted effect of over 35% in size
How it was run: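 CellTiter-Glo luminescence (intracellular ATP) measured after 40 h compound exposure at 37 °C in H-4-II-E rat hepatoma cells seeded at 1500/well. Values are AC50s fitted with the standard Hill equation.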

[12] = Cell Viability - SH-SY5Y (AID 544); details: SH-SY5Y neuroblastoma cell viability; viability change, negative = cytotoxic: at 92.2 µM (top of the series); note: nearly all actives have a fitted effect of over 55% in size
How it was run: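 Cytotoxicity measured via ATP-dependent luciferase luminescence (CellTiter-Glo) following 40 h, 37 °C exposure of 1500 SH-SY5Y cells per well. Concentration-response data were fitted with the standard Hill equation to give AC50.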

[13] = Cell Viability - Renal Proximal Tubule (AID 545); details: renal proximal tubule cells viability, primary cells of rat origin; series mostly up to 91.7 µM; note: nearly all actives have a fitted effect of over 40% in size
How it was run: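 Cytotoxicity is scored as a concentration-dependent drop in cellular ATP in primary rat renal proximal tubule cells exposed for 40 hr. AC50 derives from Hill modelling.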

[14] = Cell Viability - Mesenchymal (AID 546); details: mesenchymal cells viability, qHTS; series mostly up to 91.7 µM;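 note: cells exposed to compound for 40 hours before reading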
How it was run: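 CellTiter-Glo luminescence (intracellular ATP, 20 min room temperature) after 40 hr compound exposure at 37 °C of 1000 glomerulus-derived human kidney mesenchymal cells/well; AC50 values obtained by fitting qHTS concentration-response data to the Hill equation.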

[15] = Cellular Toxicity (caspase-3) HepG2 (AID 654); details: HepG2 caspase-3 activation, luminescence; series mostly up to 92.2 µM;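 note: cells exposed to compound for 16 hours before reading; 0% = DMSO alone and 100% = caspase signal from 100 µM tamoxifen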
How it was run: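 Caspase 3/7 activation is measured as a luminescence increase (aminoluciferin substrate) after 16 h compound exposure of human hepatocarcinoma HepG2 cells. AC50 values are Hill fits, scaled between DMSO baseline and 100 uM tamoxifen stimulation.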

[16] = Cellular Toxicity (caspase-3) Jurkat (AID 655); details: Jurkat caspase-3 activation, luminescence; caspase-3 activation: at 92.2 µM (top of the series), DMSO = 0%, tamoxifen = 100%;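 note: cells exposed to compound for 16 h at 37 °C before reading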
How it was run: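 Caspase 3/7 activation is scored as increased luminescence in Jurkat cells cultured with compound for 16 hours in complete medium. AC50 values come from Hill fits of qHTS concentration-response data normalized to DMSO and 100 uM tamoxifen controls.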

[17] = Cellular Toxicity (caspase-3) HUV-EC-C (AID 656); details: HUV-EC-C cells, caspase-3 activation (apoptosis), vehicle = 0, 100 µM tamoxifen = 100%; series mostly up to 92.2 µM
How it was run: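 Read-out: luminescence proportional to caspase 3/7 activity, measured 20 min after adding Caspase-Glo 3/7 reagent. Cells (HUV-EC-C) had received compound for 16 hr at 37°C. Increases relative to DMSO and 100 uM tamoxifen gave concentration-response AC50 values.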

[18] = Cellular Toxicity (caspase-3) SHSY5Y (AID 657); details: SH-SY5Y caspase-3 activation, DMSO zero, 10 µM staurosporine = 100%; series mostly up to 91.7 µM;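 note: cells exposed to compound for 16 hours at 37 °C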
How it was run: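 Cells plated and incubated 5 h at 37 °C, dosed over a concentration range, incubated 16 h, then given Caspase-Glo 3/7 reagent for 1 h at room temperature before luminescence reading. Staurosporine (10 uM) defined full stimulation.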

[19] = Cellular Toxicity (caspase-3) BJ (AID 658); details: BJ fibroblasts, luminescence, normalized: DMSO 0%, staurosporine 100%; series mostly up to 91.7 µM
How it was run: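 Caspase-Glo 3/7 luminescence, read 1 hr after reagent at room temperature, in normal BJ fibroblasts exposed 16 hours at 37 °C. AC50 values from Hill-equation concentration-response, scaled between DMSO basal and 10 uM staurosporine as 100%.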

[20] = Cellular Toxicity (caspase-3) MRC-5 (AID 659); details: MRC-5 cells, luminescence, normalized: DMSO 0%, 10 µM staurosporine 100%; series mostly up to 91.7 µM
How it was run: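 Luminescent Caspase-Glo 3/7 read-out (1 h, room temperature) after a 16 h, 37 °C compound exposure of MRC-5 lung fibroblasts at 1500 cells/well. Concentration-response AC50 from Hill equation; 0% DMSO, 100% 10 uM staurosporine.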

ClC/C=C/CCl
inactive: Potency [1] > 92 µM | Potency [2] > 92 µM | Potency [3] > 92 µM | Potency [4] > 92 µM | Potency [5] > 92 µM | Potency [6] > 92 µM | outcome [7] | activity change, negative = cytotoxicity [8] -2.88% | Potency [9] | Potency [10] | Potency [11] | Potency [12] | Potency [13] | Potency [14] | Potency [15] | caspase-3 activation [16] 1.47% | outcome [17] | outcome [18] | outcome [19] | outcome [20]

C=C(C)C(=O)OCCCCCCCCCC
inactive: Potency [1] > 92 µM | Potency [2] > 92 µM | Potency [3] > 92 µM | Potency [4] > 92 µM | Potency [5] > 92 µM | Potency [6] > 92 µM | outcome [7] | activity change, negative = cytotoxicity [8] 3.17% | Potency [9] | Potency [10] | Potency [11] | Potency [12] | Potency [13] | Potency [14] | Potency [15] | caspase-3 activation [16] -0.118% | outcome [17] | outcome [18] | outcome [19] | outcome [20]

CC1CCC2CC1C2(C)C (stereo not drawn)
inactive: Potency [1] > 92 µM | Potency [2] > 92 µM | Potency [3] > 92 µM | Potency [4] > 92 µM | Potency [5] > 92 µM | Potency [6] > 92 µM | outcome [7] | activity change, negative = cytotoxicity [8] -4.47% | Potency [9] | Potency [10] | Potency [11] | Potency [12] | Potency [13] | Potency [14] | Potency [15] | caspase-3 activation [16] -1.25% | outcome [17] | outcome [18] | outcome [19] | outcome [20]

C1COC1
inactive: Potency [1] > 92 µM | Potency [2] > 92 µM | Potency [3] > 92 µM | Potency [4] > 92 µM | Potency [5] > 92 µM | Potency [6] > 92 µM | outcome [7] | activity change, negative = cytotoxicity [8] -2.69% | Potency [9] | Potency [10] | Potency [11] | Potency [12] | Potency [13] | Potency [14] | Potency [15] | caspase-3 activation [16] -0.0782% | outcome [17] | outcome [18] | outcome [19] | outcome [20]

O=C(O)CNC(=O)c1ccc([N+](=O)[O-])cc1
inactive: Potency [1] > 92 µM | Potency [2] > 92 µM | Potency [3] > 92 µM | Potency [4] > 92 µM | Potency [5] > 92 µM | Potency [6] > 92 µM | outcome [7] | activity change, negative = cytotoxicity [8] -8.74% | Potency [9] | Potency [10] | Potency [11] | Potency [12] | Potency [13] | Potency [14] | Potency [15] | caspase-3 activation [16] 1.61% | outcome [17] | outcome [18] | outcome [19] | outcome [20]

CCCOCC(C)OCC(C)O (stereo not drawn)
inactive: Potency [1] > 92 µM | Potency [2] > 92 µM | Potency [3] > 92 µM | Potency [4] > 92 µM | Potency [5] > 92 µM | Potency [6] > 92 µM | outcome [7] | activity change, negative = cytotoxicity [8] -9.53% | Potency [9] | Potency [10] | Potency [11] | Potency [12] | Potency [13] | Potency [14] | Potency [15] | caspase-3 activation [16] -2.41% | outcome [17] | outcome [18] | outcome [19] | outcome [20]

CCC(C)(C)C(=O)O
inactive: Potency [1] > 92 µM | Potency [2] > 92 µM | Potency [3] > 92 µM | Potency [4] > 92 µM | Potency [5] > 92 µM | Potency [6] > 92 µM | outcome [7] | activity change, negative = cytotoxicity [8] 6.55% | Potency [9] | Potency [10] | Potency [11] | Potency [12] | Potency [13] | Potency [14] | Potency [15] | caspase-3 activation [16] -0.0519% | outcome [17] | outcome [18] | outcome [19] | outcome [20]

O=C1OC(=O)c2c(Br)c(Br)c(Br)c(Br)c21
inactive: Potency [1] > 92 µM | Potency [2] > 92 µM | Potency [3] > 92 µM | Potency [4] > 92 µM | Potency [5] > 92 µM | Potency [6] > 92 µM | outcome [7] | activity change, negative = cytotoxicity [8] -3.13% | Potency [9] | Potency [10] | Potency [11] | Potency [12] | Potency [13] | Potency [14] | Potency [15] | caspase-3 activation [16] -0.0657% | outcome [17] | outcome [18] | outcome [19]

OCCO
inactive: Potency [1] > 92 µM | Potency [2] > 92 µM | Potency [3] > 92 µM | Potency [4] > 92 µM | Potency [5] > 92 µM | Potency [6] > 92 µM | outcome [7] | activity change, negative = cytotoxicity [8] -12.9% | Potency [9] | Potency [10] | Potency [11] | Potency [12] | Potency [13] | Potency [14] | Potency [15] | caspase-3 activation [16] 1.1% | outcome [17] | outcome [18] | outcome [19] | outcome [20]

CC=O
inactive: Potency [1] > 92 µM | Potency [2] > 92 µM | Potency [3] > 92 µM | Potency [4] > 92 µM | Potency [5] > 92 µM | Potency [6] > 92 µM | outcome [7] | activity change, negative = cytotoxicity [8] 1.14% | Potency [9] | Potency [10] | Potency [11] | Potency [12] | Potency [13] | Potency [14] | Potency [15] | caspase-3 activation [16] -1.03% | outcome [17] | outcome [18] | outcome [19]

Nc1nc2ccccc2[nH]1
inactive: Potency [1] > 92 µM | Potency [2] > 92 µM | Potency [3] > 92 µM | Potency [4] > 92 µM | Potency [5] > 92 µM | Potency [6] > 92 µM | outcome [7] | activity change, negative = cytotoxicity [8] -3.92% | Potency [9] | Potency [10] | Potency [11] | Potency [12] | Potency [13] | Potency [14] | Potency [15] | caspase-3 activation [16] 10.5% | outcome [17] | outcome [18] | outcome [19] | outcome [20]
